Hits are enriched below; roughly 5.6% of the tested compounds scored in any of these assays.
M18AAP inhibitor = blocks P. falciparum M18 aspartyl aminopeptidase; recombinant PfM18AAP, H-Glu-NHMec fluorogenic cleavage; 1.2% of 290,000 active; AID 1822; inhibition, % at 7.35 µM;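 active = inhibition above the campaign mean inhibition over all tested compounds plus 3 SD, cut at about 28% in these data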;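 note: 0% = plate median of test compound wells and 100% = 2 mM ZnCl2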
H9c2 protect = protects H9c2 cardiomyocytes from peroxide injury; AID 588492; 0.63% of 360,000 active; H2O2 injury protection, ATPLite, 2 h; protection from H2O2 cell death, % at 20 µM;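 active = compounds giving at least 50% protection of heart cells from peroxide-induced death in the single-dose screen, raw or plate-pattern-corrected value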;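 note: 0% = DMSO wells with peroxide and 100% = DMSO wells without peroxide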
PHOSPHO1 inh = PHOSPHO1 (human) inhibition. recombinant PHOSPHO1, absorbance phosphatase assay. inhibition, % at 13.3 µM. 1.1% of 290,000 active; in the data active = inhibition above about 60%
Target sequence (Q8TCT1 whole entry, looked up): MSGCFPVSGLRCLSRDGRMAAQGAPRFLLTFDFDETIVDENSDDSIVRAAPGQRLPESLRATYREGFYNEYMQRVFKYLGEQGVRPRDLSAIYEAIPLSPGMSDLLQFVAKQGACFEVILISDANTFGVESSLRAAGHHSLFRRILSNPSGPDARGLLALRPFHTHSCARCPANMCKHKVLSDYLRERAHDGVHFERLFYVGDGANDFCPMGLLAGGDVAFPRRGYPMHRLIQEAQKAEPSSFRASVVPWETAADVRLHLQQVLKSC
ALR inh = inhibitors of human sulfhydryl oxidase ALR; purified ALR, DTT oxidation, H2O2 HRP-luminol luminescence; P55789; AID 485317; inhibition, % (test concentration not listed); 3.8% of 290,000 active;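 active = mean replicate inhibition above about 79%, with every replicate also reaching it, limit read from the data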
Target sequence (P55789 whole entry, looked up): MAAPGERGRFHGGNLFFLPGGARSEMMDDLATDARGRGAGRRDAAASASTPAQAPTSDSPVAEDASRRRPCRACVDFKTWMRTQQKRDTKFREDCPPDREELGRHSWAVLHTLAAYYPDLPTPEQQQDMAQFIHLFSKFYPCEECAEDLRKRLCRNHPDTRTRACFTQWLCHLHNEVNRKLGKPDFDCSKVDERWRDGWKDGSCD
PfGluPho inh = PfG6PD (Plasmodium falciparum) enzyme inhibition; AID 504690; inhibition, % at 20 µM; PfGluPho enzyme, NADPH resazurin-diaphorase fluorescence; 0.78% of 350,000 active;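 active = inhibition reaching at least a set limit at 20 µM in the primary screen, cut at about 59% in these data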;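 note: 0% = DMSO wells with substrate and 100% = DMSO wells lacking glucose-6-phosphate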
PfGluPho conf = confirmation of Plasmodium falciparum G6PD inhibitors; AID 504753; shares compounds with PfGluPho inh; 34% of 2,400 active; inhibition, % at 20 µM; recombinant PfGluPho, NADPH-diaphorase-resazurin fluorescence;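 active = inhibition of at least 50% at 20 µM in any single replicate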;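 note: 0% = DMSO with substrate and 100% = DMSO lacking glucose-6-phosphate substrate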
Diaphorase 10uM = inhibits diaphorase or oxidizes, flagging false PfG6PD hits; 39% of 820 active; shares compounds with PfGluPho inh; diaphorase-coupled resazurin reduction, fluorescence, NADPH 10 uM; inhibition, % at 20 µM; AID 504862;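 active = average inhibition reaching 50% or more with the compound at 20 µM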;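 note: resorufin red fluorescence formed as diaphorase reduces resazurin using NADPH; 0% = DMSO with enzyme and 100% = DMSO without enzyme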
Diaphorase 30uM = inhibits diaphorase or oxidizes, flagging false PfG6PD hits | shares compounds with PfGluPho inh | Diaphorase/resazurin coupled assay, resorufin fluorescence, 30 uM NADPH | inhibition, % at 20 µM | 29% of 820 active | AID 504863;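 active = inhibition averaging 50% or more, tested at 20 µM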;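 note: 0% = DMSO with enzyme and 100% = DMSO wells lacking diaphorase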
* marks the source's active call; other numbers are inactive results; / = no result given.

SMILES	M18AAP inhibitor	H9c2 protect	PHOSPHO1 inh	ALR inh	PfGluPho inh	PfGluPho conf	others
Cc1ccc(-n2c(N)c(C(N)=O)sc2=S)cc1	13	-6	93*	19	69*	31
c1ccc2c(-c3cc(NCc4ccncc4)n4nccc4n3)cccc2c1	/	8	/	/	/	/
COc1cccc(NC2C=CS(=O)(=O)C2)c1 (stereo not given)	-15	22	-8	/	0	/
COc1cc(C=Nc2c(C)cc(C)cc2C)ccc1OC(C)=O	10	4	-2	7	-2	/
CC1(C)CC(=O)C2=C(C1)N=C1c3ccccc3C(=O)C1C2c1ccc(Cl)cc1 (stereo not given)	-8	-20	-10	3	84*	17
Cc1cc2ncn(-c3ncccc3[N+](=O)[O-])c2cc1C	16	-1	4	1	76*	-21
O=C(Cn1[nH]c(=O)c2ccccc2c1=O)OCC(=O)c1ccccc1	/	44	/	-1	13	/
COc1cccc(NC(=O)c2cc3ccccc3o/c2=N\O)c1	15	-14	8	-1	10	/
COc1ccc2oc(C)c(C(=O)c3ccc([N+](=O)[O-])cc3)c2c1	-1	-6	2	16	67*	15
CC1=CN2C(=N)/C(=C/c3ccc([N+](=O)[O-])o3)C(=O)N=C2S1	12	-8	-9	37	59*	73*	Diaphorase 10uM=26;Diaphorase 30uM=35
O=C(Nc1ccncc1)c1cc2ccccc2cc1O	/	-16	/	-33	68*	43
COc1cc(NCCCn2cnc3c(OCc4ccccc4)ncnc32)cc(OC)c1OC	/	8	/	/	80*	67*	Diaphorase 10uM=-14;Diaphorase 30uM=-23
Cc1ccc(NC(=S)NCc2cccnc2)cc1	10	-2	0	43	-8	/
CCN(CC)c1ccc(C(=O)NN)cc1	-27	13	4	2	1	/
Cc1ccnc(N2C(=O)c3ccccc3C2O)c1 (stereo not given)	0	-7	-9	-2	10	/
Cc1cc(NCCCCCCCNc2cc(C)nc3cc([N+](=O)[O-])ccc23)c2ccc([N+](=O)[O-])cc2n1	/	-18	/	/	78*	12
CC(=O)Nc1cc(-c2cccc(NS(C)(=O)=O)c2)cn2c(-c3ccccc3)cnc12	/	9	/	/	/	/
N#Cc1c(C#N)c(SSc2c(C#N)c(C#N)c(N)n2-c2ccccc2)n(-c2ccccc2)c1N	/	-17	/	/	111*	61*	Diaphorase 10uM=-12;Diaphorase 30uM=-18
COc1ccc(/C(C)=N/NC(=O)CNC(=O)/C=C\c2ccccc2)c(OC)c1	-11	-4	34	-2	-13	/
CCc1cccc(CC)c1-n1c(-c2cccnc2)n[nH]c1=S	4	0	-99	31	30	/
O=C(Nc1cc(S(=O)(=O)N2CCOCC2)ccc1N1CCCCC1)c1cc(-c2ccccn2)nc2ccccc12	20	64*	-65	4	71*	45
COc1cccc(NC(=S)NC(Cc2ccccc2)c2ccccc2)c1 (stereo not given)	/	-10	/	/	28	/
O=[N+]([O-])c1ccc2nc(-c3ccc(Cl)cc3)n(OCc3ccccc3)c2c1	-2	-13	62*	15	122*	-1
COc1ccccc1NC(=O)c1cc2c(=O)n(C)c3ccccc3c2n1C	2	30	27	-7	51	/
Cc1ccc([C@H]2C[C@@H](O)[C@H](n3cc(-c4ccc(F)cc4)nn3)CN2C(=O)C2CCCCC2)cc1	/	-8	/	/	15	/
SMILES	M18AAP inhibitor	H9c2 protect	PHOSPHO1 inh	ALR inh	PfGluPho inh	PfGluPho conf	others
CN1CCN(NC(=O)Nc2ccc(F)cc2)CC1	-3	3	-34	-2	9	/
COc1ccc(/C=C2/C(=O)N(c3ccccc3)N=C2C)cc1	/	6	/	-10	9	/
CCn1c(=O)cc(SCC(=O)NCc2cccnc2)c2ccccc21	1	2	-36	-3	-4	/
O=C(Nc1nnc(S(=O)(=O)N2CCOCC2)s1)c1ccc(Cl)cc1	2	-11	-9	-2	104*	72*	Diaphorase 10uM=72*;Diaphorase 30uM=54*
OCC[C@H]1C[C@@H](O)[C@H](O)[C@]2(CCCO2)O1	/	-3	/	/	4	/
COc1ccc(CNC(=O)CC[C@H]2O[C@@H](n3cc(C)c(=O)[nH]c3=O)C[C@@H]2O)cc1	/	4	/	/	/	/
Cn1c(CS/C(N)=N/N=C/c2ccccc2)c(Br)c(=O)n1-c1ccccc1	15	-4	-13	98*	64*	16
O=C(Nc1nccs1)c1ccc2ccccc2c1	6	-13	45	0	21	/
Cc1cc(C)nc(NS(=O)(=O)c2ccc(NC(=O)COc3ccccc3F)cc2)n1	/	0	/	52	-4	/
COc1ccc(-c2nc3ccc([N+](=O)[O-])cc3[nH]2)cc1	4	-12	-28	/	110*	46
CCC(C)N(CCNC(=O)c1ccc2c(c1)NC(=O)c1ccccc1S2)C1CCCCC1 (stereo not given)	8	9	12	-3	76*	93*	Diaphorase 10uM=-8;Diaphorase 30uM=-13
CN(CC(=O)Nc1ccccc1Br)C(=O)c1ccc(-c2ccc(Cl)cc2)o1	-3	-2	15	-4	14	/
Cc1noc(C)c1S(=O)(=O)NC(=O)C1(C)CCN1C(=O)c1ccccc1CCc1ccccc1 (stereo not given)	/	-1	/	/	/	/
Cc1c(C(=O)N(Cc2ccccc2Cl)C2CCS(=O)(=O)C2)oc2ccccc12 (stereo not given)	14	-6	44	-14	96*	57*	Diaphorase 10uM=59*;Diaphorase 30uM=46
N=C1SCC(=O)N1/N=C/c1ccccc1	-4	-10	-12	-6	-15	/
O=C(CSc1nc2ccc(Cl)cc2[nH]1)NC1CCCc2ccccc21 (stereo not given)	11	-6	-19	-5	107*	55*	Diaphorase 10uM=42;Diaphorase 30uM=34
O=S(=O)(Nc1ccc2oc(-c3ccccc3)nc2c1)c1ccccc1	-14	-6	13	-4	88*	38
C/C(=N\Nc1ccc([N+](=O)[O-])cc1)c1cccc(N)c1	9	1	13	99*	111*	41
CSC(=S)NN=C(C)c1cccc(C)n1	/	34	/	/	95*	30
CCN(CC)c1ccc(N=C2C=CC(=O)C=C2NC(C)=O)cc1	/	-13	/	/	121*	99*	Diaphorase 10uM=95*;Diaphorase 30uM=98*
CC(C)OCCCN1CN(S(=O)(=O)c2cccs2)c2nc3ccccc3nc21	2	/	27	1	5	/
NC(=O)C1(N2CCCCC2)CCN(C(=S)Nc2ccc(F)c(Cl)c2)CC1	-3	8	54	21	7	/
Cn1c2nc(=O)n(-c3ccccc3)c(=O)c-2nc2c1CCCC2	/	2	/	/	81*	49
O=C(N=C1SC2CS(=O)(=O)CC2N1CCc1ccccc1)C1CCCCC1 (stereo not given)	1	-4	19	2	-3	/
